Test results taken from PubChem BioAssay (Tox21).
Activity calls are given as the source filed them. A call without a number means that no potency is given here. Unless noted, calls follow the shape of the full dose curve.

target: Thyrotropin-releasing hormone receptor (Homo sapiens) (UniProt P34981); test: qHTS assay to identify small molecule antagonists of the thyrotropin-releasing hormone receptor (TRHR) signaling pathway (AID 1346877; active = well fitted inhibition curve with a large enough effect in the repeat runs, not every such curve was filed as active); conditions: TRHR-HEK293, TRH-induced calcium fluorescence, antagonist mode; series mostly up to 51.3 µM
In short: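 TRHR-expressing HEK293 cells were seeded, cultured 18 h at 37 °C, then loaded with calcium dye for 2 h. Compounds were pre-incubated 5 min at room temperature before 1 nM TRH (final) was added, and kinetic fluorescence was recorded for 3 min.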

Chain of Thyrotropin-releasing hormone receptor (Homo sapiens) (P34981 whole entry, looked up): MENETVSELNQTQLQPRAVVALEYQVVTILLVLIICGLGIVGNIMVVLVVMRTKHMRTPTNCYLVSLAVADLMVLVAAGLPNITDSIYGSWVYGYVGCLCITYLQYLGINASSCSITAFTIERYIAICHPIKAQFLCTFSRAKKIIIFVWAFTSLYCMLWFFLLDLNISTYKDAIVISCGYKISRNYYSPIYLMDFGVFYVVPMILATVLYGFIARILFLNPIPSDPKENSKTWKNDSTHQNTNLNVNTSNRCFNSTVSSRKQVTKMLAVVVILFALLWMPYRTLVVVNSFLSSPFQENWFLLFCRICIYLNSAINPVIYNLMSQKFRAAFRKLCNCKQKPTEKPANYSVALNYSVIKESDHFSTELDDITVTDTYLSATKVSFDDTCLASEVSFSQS

Row | Structure (SMILES) | outcome
1 | CC1(C)[C@@H]2CC[C@@]1(C)[C@H](O)C2 | inactive
2 | CCN[C@H]1C[C@H](C)S(=O)(=O)c2sc(S(N)(=O)=O)cc21 | inactive
3 | O=CN(CCO)CCO | inactive

target: Thyrotropin-releasing hormone receptor (Homo sapiens) (UniProt P34981); test: qHTS assay to identify small molecule agonists of the thyrotropin-releasing hormone receptor (TRHR) signaling pathway (AID 1346891); conditions: TRHR-HEK293 calcium fluorescence, agonist mode; series mostly up to 57.6 µM
In short: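 In 1536-format, 1500 TRHR-Hek293 cells per well grew 18 h, took up calcium dye for 2 h at 37 °C, received compound, and were read kinetically; 15-point titrations, triplicates.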

Row | Structure (SMILES) | Potency
4 | CC1(C)OC[C@@H](COC(=O)CCc2ccc(OC[C@@H](O)CNCCNC(=O)N3CCOCC3)cc2)O1 | inactive
5 | CCC(C(=O)NC(=O)NC(C)=O)c1ccccc1 (stereo unspecified) | inactive
6 | CC(C)(N)C#N | inactive
7 | O=C(c1ccccc1)C1(O)CCCCC1 | inactive
8 | [O-][n+]1cccc(CO)c1 | inactive
9 | CC(C)CC(C)(N)C#N (stereo unspecified) | inactive
10 | C=CC(=O)OCCCl | inactive
11 | CCNS(=O)(=O)c1ccc(C)cc1 | inactive
12 | CC(=O)NC(=O)c1ccccc1O | inactive
13 | OCCCCCO | inactive
14 | O=C(CO)[C@@H](O)[C@H](O)[C@H](O)CO | inactive
15 | C=CC(C)(CCC=C(C)C)OC(=O)CC (stereo unspecified) | inactive
16 | CN(C)[C@@H]1C(=O)C(C(=O)NCN2CCCC2)=C(O)[C@@]2(O)C(=O)C3=C(O)c4c(O)cccc4[C@@](C)(O)C3C[C@@H]12 (stereo partly specified) | inactive
17 | Clc1cc(Cl)cc(Cl)c1 | inactive
18 | O=C1CCCCCCCCCCCCCCO1 | inactive
19 | CCCO[Si](OCCC)(OCCC)OCCC | inactive
20 | O=Cc1cccc(Br)c1 | inactive
21 | C[N+](C)(CCOc1ccccc1)Cc1cccs1 | inactive
22 | CN1CCC(=C2c3ccccc3CCc3cccnc32)CC1 | inactive
23 | CC(=O)c1ccc2ccccc2c1 | inactive
24 | c1ccc(Cc2ccccc2)cc1 | inactive
25 | C=C(C)C(=O)OCC1CCCO1 (stereo unspecified) | inactive
26 | CN(C)CCCN(C)CCCN(C)C | inactive
